# Compounds with a hit are over-represented: about 5% of the library has one in this group of screens.
# TbPYK inhibitor: qHTS of Trypanosoma Brucei Inhibitors; Potency, µM (series often up to 76.8 µM), for the others: at the top dose activity, negative = inhibition, usual class: inhibitors; pyruvate kinase (Trypanosoma brucei), Q57TT1; actives 0.12% (n = 410,000); AID 624173, 2012; TbPYK enzyme, Kinase-Glo Plus ATP luminescence, 45 min; note: potency is the fitted concentration of half-maximal effect; nearly all actives have a fitted effect of over 50% in size
#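 TbPYK + substrate in 50 mM TEA pH 7.2, 100 mM KCl, 10 mM MgCl2, 0.05% BSA, 0.01% Tween-20; cpd pinned; ADP 130 uM final; 45 min RT; Kinase-Glo Plus 10 min; luminescence endpoint.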
# Vaccinia Venus: qHTS for Stage-Specific Inhibitors of Vaccinia Orthopoxvirus: Venus Reporter Primary qHTS; Vaccinia virus Venus reporter expression, fluorescence; Potency, µM (series often up to 36.5 µM), for inactives: top-dose activity change, negative = inhibition, hits mostly inhibitors; actives 0.46% (n = 330,000); calls by dose curve; tested in A549 cells; note: potency is the fitted concentration of half-maximal effect; nearly all actives have a fitted effect of over 30% in size
# VACV mCherry inh: qHTS for Stage-Specific Inhibitors of Vaccinia Orthopoxvirus: mCherry Reporter Primary qHTS; Vaccinia virus mCherry reporter infection, fluorescence; Potency, µM (titrated, usually from 36.5 µM), without a hit: at the top dose activity change, negative = inhibition, most hits filed as inhibitors; actives 0.63% (n = 310,000); AID 720579, 2013; calls by dose curve; tested in A549 cells; note: potency is the fitted concentration of half-maximal effect; nearly all actives have a fitted effect of over 35% in size
# HCMV antiviral: qHTS Assay for inhibitors of the human cytomegalovirus (HCMV). HFF cells, HCMV-luciferase reporter, 72 h; stronger effect = lower value. activity change, negative = inhibition, % at 57.5 µM. actives 4.5% (n = 410,000). AID 1259415, 2018; in the data active = activity change below about -60%; inconclusive = no clear call, values can overlap the other calls; inactive = above about -39%
#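 Human foreskin fibroblasts infected with luciferase-reporter HCMV at MOI 1 PFU/cell, compounds at two doses. Luciferase measured 72 h post infection; normalized to buffer-only basal and Salinomycin (10uM) controls.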
# LmPK inhibitor: qHTS Assay for Inhibitors of Leishmania Mexicana Pyruvate Kinase (LmPK). Q27686. Potency, µM (doses to about 57.5 µM), inactives show top-dose activity change, negative = inhibition, usual class: inhibitors. purified LmPK, Kinase-Glo ATP luminescence, 1 h. AID 1721, 2009. actives 0.37% (n = 290,000); note: potency is the fitted concentration of half-maximal effect
# Target sequence (Q27686 whole entry, looked up): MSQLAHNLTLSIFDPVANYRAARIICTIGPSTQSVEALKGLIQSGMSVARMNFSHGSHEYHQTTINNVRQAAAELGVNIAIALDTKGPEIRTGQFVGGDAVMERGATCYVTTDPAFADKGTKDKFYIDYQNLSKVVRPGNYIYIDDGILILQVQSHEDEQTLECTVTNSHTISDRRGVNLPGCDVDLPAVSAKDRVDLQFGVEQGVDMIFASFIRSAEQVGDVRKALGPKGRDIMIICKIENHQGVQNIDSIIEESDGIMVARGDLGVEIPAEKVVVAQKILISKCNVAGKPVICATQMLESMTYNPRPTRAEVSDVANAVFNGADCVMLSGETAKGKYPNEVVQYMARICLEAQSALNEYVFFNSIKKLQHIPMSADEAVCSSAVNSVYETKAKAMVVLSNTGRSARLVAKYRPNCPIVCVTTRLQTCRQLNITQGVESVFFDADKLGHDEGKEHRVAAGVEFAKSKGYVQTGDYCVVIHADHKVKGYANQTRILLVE
#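 Screened at intermediate enzyme activity to detect both inhibitors and activators: LmPK at 0.1 nM, with a 0.5 nM enzyme column as activation reference. PEP 0.5 mM, ADP 0.1 mM; ATP detected by luminescence after 1 h.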
# Active calls of the source: *; i = inactive; ? = inconclusive; nt = no result shown. Unless noted, calls come from the whole dose curve; as a rule, active = well fitted curve in the direction sought with a large enough effect; inconclusive = small, poorly fitted or top-dose-only effect, or another doubt; inactive = no such curve, though single readings can be large; an effect the other way counts as inactive or inconclusive. % is set by controls: 0 for no effect and ±100 for the full control effect.
SMILES,TbPYK inhibitor,Vaccinia Venus,VACV mCherry inh,HCMV antiviral,LmPK inhibitor
Cc1nnsc1C(=O)N1CCN(c2cc(C(F)(F)F)ccn2)CC1,3.5%,nt,nt,3.7,-4.2%
CCN(CC)C(=S)Nc1ccc(Cl)c(Cl)c1,-10.6%,-9.0%,-12.9%,-65.8*,-0.2%
O=C(NCC(=O)N1CCN(Cc2ccccc2)CC1)c1ccc(Cl)cc1,0.7%,nt,nt,-62.4*,0.5%
Cc1cc(N=Cc2c(O)n(-c3cccc(Cl)c3)c(=O)c3ccccc23)no1,-3.1%,-13.1%,-16.7%,-60.2*,0.5%
COc1ccc(N2CCN(C(=O)CSc3ncnc4c3cnn4-c3ccccc3C)CC2)cc1,-17.3%,-14.9%,nt,-15.5,1.9%
O=C(CC1CCCCC1)N1CCC(c2nc(-c3ccc(S(=O)(=O)N4CCCC4)cc3)no2)CC1,-12.1%,-12.6%,-9.5%,-29.6,7.2%
COc1cc(-c2n[nH]c(=S)n2-c2ccccc2C(F)(F)F)cc(OC)c1OC,?,-17.3%,i,45.3,17.8µM*
CC(=O)Nc1ccc(C(=O)N/N=C/c2cc(Br)cc(Br)c2O)cc1,-7.8%,-8.0%,-17.9%,-7.8,-1.0%
Cc1ccc(-c2cc(-c3ccccc3)cc(-c3ccccc3)[n+]2-c2ccccc2C(=O)O)cc1,4.8%,-6.2%,-2.7%,-67.5*,nt
Cc1ccc(OCCCCn2cnc3ccccc32)c(C)c1,nt,nt,nt,-98.4*,-1.8%
Cc1cc(O)c(C(C)C)cc1N=Cc1ccccc1O,-21.5%,nt,nt,-14.1,2.7%
C[C@H](NC(=O)c1ncn2c1c(=O)[nH]c1ccccc12)c1ccccc1,4.5%,-6.4%,-19.7%,-10.0,nt
Cc1cc(C)n(-c2ccc(C(=O)N3CCN(S(=O)(=O)c4ccc(C(C)C)cc4)CC3)cc2)n1,-10.1%,nt,nt,9.4,nt
CC1(C)CC(/C=C/c2ccccc2)=Nc2ccccc2N1,-9.0%,nt,nt,-78.3*,-6.9%
CCOCCCNc1ncnc2c1[nH]c1ccccc12,-16.0%,?,nt,-62.5*,-1.6%
CC1=C(C(=O)N(C(C)C)C(C)C)CC(CC(=O)NC(c2ccccc2)c2ccccc2)C(=O)N1CCC1=CCCCC1 (stereo unspecified),2.2%,-6.5%,i,-109.9*,nt
COc1cccc(NC(=O)Nc2c(C)n(C)n(-c3ccccc3)c2=O)c1,1.2%,-5.3%,-5.9%,-26.3,-1.7%
CCc1ccc(NC(=O)CC2C(=O)N(c3cccc(OC)c3)C(=O)N2C2CCCC2)cc1 (stereo unspecified),-3.7%,-22.6%,-17.3%,-4.1,nt
O=C(COc1ccc([N+](=O)[O-])cc1)NNC(=O)Nc1ccc([N+](=O)[O-])cc1,2.0%,nt,nt,14.9,-7.2%
CN(C)c1ccc(-c2cc(O)c3ncccc3c2)cc1,-8.4%,nt,nt,-97.4*,nt
CC(Oc1ccc(Br)cc1)C(=O)N(Cc1nc(-c2ccccc2)no1)C(C)C (stereo unspecified),5.2%,?,?,-70.4*,nt
CC(=O)Nc1ccc(OCCC[n+]2ccccc2)cc1,2.6%,nt,nt,22.6,-10.9%
O=C(NCc1ccco1)c1ccc(Cl)c(S(=O)(=O)N2CCOCC2)c1,-13.1%,nt,nt,6.1,3.2%
COc1ccc(NC(=O)c2ccc(Cl)nc2)cc1S(=O)(=O)N1CCCCC1,3.9%,-22.4%,-11.8%,-3.1,0.7%
CC1(C(=O)NCc2ccccc2)CN(S(C)(=O)=O)CC(=O)N1C1CCN(Cc2ccccc2)CC1 (stereo unspecified),nt,2.1%,-21.3%,-16.8,nt
COc1ccc(CC(=O)NC(c2ccccc2)c2ccc(C)cc2)c(OC)c1 (stereo unspecified),-2.5%,-13.3%,-16.7%,2.2,-2.0%
COC(=O)[C@]12CCCCC=C1N(Cc1ccccc1)C(=O)[C@H](CC(=O)NCc1cccs1)C2,-10.1%,-16.1%,-3.3%,-65.6*,nt
COc1ccc(-c2nn(-c3ccccc3)cc2C(=O)NC(=S)N2CCOCC2)cc1OC,-21.9%,nt,nt,-96.5*,nt
COc1cc(OC)cc(C(=O)Nc2ccc3nc4c(c(Nc5ccc(OC)c(OC)c5)c3c2)CCCC4)c1,3.6%,?,?,-105.0*,nt
Nc1ccc2nc(-c3ccccc3)[nH]c2c1,-12.1%,-13.5%,-14.1%,151.6,14.1µM*

# Screens from PubChem BioAssay.
